# Records with an inconclusive call do not appear. Calls of active or inactive are those of the source. Calls follow the shape of the dose curve; as a rule, active = well fitted inhibition curve with a large enough effect in the signal ratio in the repeat runs (not every such curve was filed as active); inconclusive = weak or mixed curves, or effect the other way; inactive = no such curve, though single readings can be large or run the other way; the % refers to the signal ratio.
# Target: Estrogen receptor beta (Homo sapiens) (UniProt Q92731)
# Assay: qHTS assay to identify small molecule antagonists of the estrogen receptor beta (ER-beta) signaling pathway (AID 1259378)
# Conditions: ER-beta-UAS-bla HEK293T, beta-lactamase FRET ratio, 16 h; series mostly up to 92.4 µM; activity, negative = inhibition: at the top concentration
# Text: National Center for Advancing Translational Sciences [NCATS]
# NIH Chemical Genomics Center [NCGC]
# U.S. Environmental Protection Agency [EPA]
# National Institutes of Environmental Health Sciences [NIEHS]
# National Toxicology Program [NTP]
# U.S. Food and Drug Administration [FDA]
# Estrogen receptor (ER), a nuclear hormone receptor, plays an important role in development, metabolic homeostasis and reproduction. Two subtypes of ER, ER-alpha and ER-beta, have similar expression patterns with some uniqueness in both types. Endocrine disrupting chemicals (EDCs) and their interactions with steroid hormone receptors like ER causes disruption of normal endocrine function. To identify the compounds that inhibit ER signaling, an ER-beta-UAS-bla GripTite cell line (Life Technologies, Madison, WI, USA) containing a beta-lactamase reporter gene under the control of an UAS response element was used to screen Tox21 10K compound library.
# Tox21 Assay Protocol Summary:
# ER-beta-UAS-bla HEK293T cells were dispensed at 2,000 cells/4 uL of assay medium containing 2% charcoal stripped FBS per well into black wall/clear-bottom 1536-well plates using a Multidrop Combi (ThermoFisher Scientific, Waltham, MA) dispenser. After the assay plates were incubated at a 37C and 5% CO2 for 6 hr, 23 nL of compounds dissolved in DMSO, positive controls or DMSO only was transferred to the assay plate by a Pintool station (Kalypsys, San Diego, CA), followed by addition of 1 uL (1nM as final concentration) of 17-beta-estradiol (E2) in assay medium using a BioRAPTR FRD (Flying Reagent Dispenser, Aurora Discovery, San Diego, CA). The plates were incubated at 37C and 5% CO2 for 16 hr. Then 1 uL of LiveBLAzerTM B/G FRET substrate was added using a Flying Reagent Dispenser, the plates were incubated at room temperature for 2 hours, and fluorescence intensity was measured by an Envision plate reader (PerkinElmer, Shelton, CT).
# % is scaled to controls: 0 for no effect and ±100 for the full control effect.
# Sequence of Estrogen receptor beta (Homo sapiens) (Q92731 whole entry, looked up): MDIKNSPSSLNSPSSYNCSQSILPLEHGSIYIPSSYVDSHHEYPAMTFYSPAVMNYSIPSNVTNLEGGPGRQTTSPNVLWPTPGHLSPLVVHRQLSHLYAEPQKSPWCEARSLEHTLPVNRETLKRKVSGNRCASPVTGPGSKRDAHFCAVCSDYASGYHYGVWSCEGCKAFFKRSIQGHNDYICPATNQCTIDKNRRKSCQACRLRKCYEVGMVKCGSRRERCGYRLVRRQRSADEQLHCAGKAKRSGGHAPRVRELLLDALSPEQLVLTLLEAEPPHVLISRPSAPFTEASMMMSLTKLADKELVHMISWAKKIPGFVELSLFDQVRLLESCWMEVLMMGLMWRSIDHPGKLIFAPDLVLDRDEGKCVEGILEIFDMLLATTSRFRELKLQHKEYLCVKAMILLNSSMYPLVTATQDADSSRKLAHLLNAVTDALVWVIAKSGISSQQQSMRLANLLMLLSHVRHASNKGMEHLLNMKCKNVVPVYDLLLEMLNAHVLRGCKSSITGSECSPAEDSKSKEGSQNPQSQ
row,Compound,"activity, negative = inhibition"
1,COC(=O)c1ccccc1C(=O)O,15.8% (inactive)
2,CCN(CC)CCN,5.95% [at 42.5 µM] (inactive)
3,C=CC(=O)OCC1CCCO1 (stereo not given),3.62% (inactive)
4,CC(C)Cn1cnc2c1c(=O)n(C)c(=O)n2C,14.2% [at 42.5 µM] (inactive)
5,CC1(C)Oc2ccc(C#N)cc2[C@@H](N2CCCC2=O)[C@@H]1O,11.2% [at 42.5 µM] (inactive)
6,NCc1ccc(S(N)(=O)=O)cc1,2.11% [at 42.5 µM] (inactive)
7,CC(=O)CCC1=C(C)CCCC1(C)C,-9.97% (inactive)
8,CC(CO)(CO)CO,0.215% (inactive)
9,CCCCCCCCCCCCCCC(=O)NC(CO)CCCCCCCCCCCCCC (stereo not given),8.3% (inactive)
10,Cn1nnc2c(C(N)=O)ncn2c1=O,0.798% [at 42.5 µM] (inactive)
11,O=[N+]([O-])c1c(Cl)cc(Cl)cc1Cl,5.53% (inactive)
12,C#CCN[C@@H]1CCc2ccccc21,0.638% [at 42.5 µM] (inactive)
13,CN(C)C(C)(C)CO,-3.35% (inactive)
14,Cc1ccnc(N)c1,8.81% (inactive)
15,CC(C)=CCC[C@@](C)(O)[C@H]1CC=C(C)CC1,-4.38% [at 42.5 µM] (inactive)
16,Cc1cc(-c2ccccc2)nnc1NCCN1CCOCC1,-0.738% [at 42.5 µM] (inactive)
17,CCCc1ccc(O)cc1,-0.881% (inactive)
18,CC(Oc1cc(Cl)ccc1Cl)C(=O)O (stereo not given),4.79% (inactive)
19,Cn1c(=O)c2[nH]c(Br)nc2n(C)c1=O,16.8% [at 42.5 µM] (inactive)
20,C=CCOC(=O)CCCCCC,16.2% (inactive)

row,Compound,"activity, negative = inhibition"
1,CCCC(=O)Nc1ccc(OCC(O)CNC(C)C)c(C(C)=O)c1 (stereo not given),1.68% [at 42.5 µM] (inactive)
2,C=C(C)c1cccc(C(C)(C)N=C=O)c1,-3.93% (inactive)
3,O=C(O)CCCCCC(=O)O,-5.86% (inactive)
4,[O]=[Mo](=[O])=[O],0.823% [at 19 µM] (inactive)
5,CC(C)(C)NC[C@H](O)COc1cccc2c1CCCC2=O,-2.35% [at 42.5 µM] (inactive)
6,Cc1c(N)cccc1Cl,14.1% (inactive)
7,OCCN1CCOCC1,10% (inactive)
8,COC(=O)/C=C\C(=O)O,11.5% (inactive)
9,O=NN(CCCl)C(=O)NC1CCCCC1,17.6% [at 42.5 µM] (inactive)
10,CCN1CCCC1CN (stereo not given),6.4% [at 42.5 µM] (inactive)
11,C=CCSSCCC,5.16% (inactive)
12,CCCCCC/C=C/C(=O)OC,6.85% (inactive)
13,OCC1(CO)COCOC1,-3.85% (inactive)
14,c1ccc(-c2nn[nH]n2)cc1,7.33% (inactive)
15,C=CC/C=C/C,-9.3% (inactive)
16,CN1CCOC(c2ccccc2)c2ccccc2C1 (stereo not given),-7.81% [at 42.5 µM] (inactive)
17,O=C(CCCl)NCCc1ccccc1,4% [at 42.5 µM] (inactive)
18,C/C(=C1\CCOC(=O)S1)N(C=O)Cc1cnc(C)nc1N,-0.12% [at 42.5 µM] (inactive)
19,CC(C)NC(=O)c1ccc(C=O)cc1,1.58% [at 42.5 µM] (inactive)
20,COC(=O)c1cccc(Cl)c1,12.1% (inactive)
